From PubChem BioAssay AID652126 (The Scripps Research Institute Molecular Screening Center, 2013)
Among all 370,000 compounds or so, about 3,700 (1%) were called active. Only a selection was taken, and actives are over-represented in it overall. Values without a mark were called inactive.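 The calls were made as follows: active = activation above the mean over all tested compounds plus 3 SD (cut at about 0.9% in these data); inactive = the rest.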

Test system: Nuclear hormone receptor DAF-12 (Strongyloides stercoralis)
Assay: ssDAF-12 driven luciferase reporter activation – cell-based, luminescence, HEK293, GRIP1 co-expression, lit1-tk-luc, primary screen (AID 652126);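 also: 0% = DMSO-only wells and 100% = 3 µM delta7-dafachronic acid wells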
Conditions: HEK293 ssDAF-12/GRIP1 lit1-tk-luc reporter, at 6.8 µM, hits give high values, % of 3 µM dafachronic acid response

| SMILES | activation |
| --- | --- |
| OCCC1CN(Cc2ccc(Oc3ncccn3)cc2)CCN1CCc1ccccc1 (stereo unspecified) | -0.5% |
| Cc1cc(C(=O)NN=C/C=C/c2ccco2)n[nH]1 | -0.85% |
| Clc1ccc(Nc2ccc3ccccc3n2)cc1 | 2.58% (active) |
| Cc1cc(=O)[nH]c(SCC(=O)Nc2ccc(Cl)cc2C)n1 | -1.2% |
| CCOc1ccc(NC(=O)c2ccc(CSc3nnnn3C)cc2)cc1 | -1.09% |
| Cc1cc(NC(=O)Nc2ccccc2[N+](=O)[O-])no1 | 0.25% |
| c1coc(CCNc2ncnc3ccc(-c4ccc5c(c4)OCO5)cc23)c1 | -0.09% |
| Cc1ccc(CN2CCCCC(NC(=O)C3CCCCC3)C2=O)cc1 (stereo unspecified) | -0.73% |
| O=C(CN1CCSCC1)N/N=C/c1ccc(F)cc1F | -1.01% |
| O=C1CC(c2ccc3c(c2)OCO3)N=C2N(CC3CC3)C/C(=C/c3ccccc3)N12 (stereo unspecified) | -1.93% |
| CCCCOCCCNC(=O)C[C@H]1C[C@@]2(C(=O)OC)C(=C[C@H](C(C)(C)C)O[C@@H]2C)N(CCc2ccc(OC)c(OC)c2)C1=O | -1.19% |
| CCC(NC(=O)C1C2C=CC3(CN(Cc4ccccc4)C(=O)C13)O2)c1ccccc1 (stereo unspecified) | -1.54% |
| COCCCNC(=O)C[C@H]1C[C@@]2(C(=O)OC)C(=C[C@H](C(C)(C)C)O[C@@H]2C)N(Cc2ccc(Cl)cc2Cl)C1=O | -0.31% |
| COc1ccc(C2CC(c3cccs3)=Nc3ccccc3S2)cc1OC (stereo unspecified) | 1.64% (active) |
| NC1=NN(c2cccc(C(=O)O)c2)C(=O)C1 | 0.3% |
| Cc1csc(NC(=O)Nc2ccccc2[N+](=O)[O-])n1 | 2.54% (active) |
| CCOC(=O)c1c(N)sc2c1CCCC2=O | 1.3% (active) |
| COC(=O)[C@]12C[C@H](CC(=O)N3CCOCC3)C(=O)N(Cc3ccc(Cl)cc3Cl)C1=C[C@H](COCc1ccccc1)O[C@@H]2C | -0.98% |
| Fc1ccc(-c2nnc(CSc3nnc(-c4ccc5c(c4)OCO5)o3)o2)cc1 | -1.18% |
| COC(=O)[C@]12C[C@H](CC(=O)NCc3cccc4ccccc34)C(=O)N(CCc3ccc(OC)c(OC)c3)C1=C[C@H](C1CCCC1)O[C@@H]2C | -0.95% |
| O=C(NCCc1ccc(C(F)(F)F)cc1)c1ccc2c(c1)OCO2 | -1.42% |
| Cc1cc(S(=O)(=O)N2CCOCC2)ccc1OCC(=O)Nc1cccc(C(F)(F)F)c1 | -1.62% |
| COc1cccc(NC(=O)CC2C(=O)NCCN2C(=S)Nc2ccc(F)cc2)c1 (stereo unspecified) | -1.35% |
| O=C(CCCCCN1C(=O)C2C3C=CC(C3)C2C1=O)Nc1ccccc1 (stereo unspecified) | -1.12% |
| COC(=O)C1CCN(C(=O)c2cc(=O)[nH]c3ccccc23)CC1 | 1.33% (active) |
| Cc1ccc(NC(=O)c2cnc(SCC(=O)NCC3CCCO3)n(C)c2=O)cc1 (stereo unspecified) | 1.27% (active) |
